# Laboratory results from PMC5540273 (PLoS ONE, 2017).
# Tests used:
# [1] = system: CDK2
# [2] = system: CDK5
# [3] = system: CDK7
# [4] = system: CDKL5
# [5] = system: CDK8
# [6] = system: CDK9
# [7] = system: CDKL3
# [8] = system: CIT
# [9] = system: CLK1
# [10] = system: CLK3
# [11] = system: CDKL2
# 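Note: kd values determined as follow-up on hits from a single-replicate KINOMEscan panel screen.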
smiles,measurement,setting,value
COC(=O)C(NC(=O)NC1CCN(c2ccnc(Nc3ccc(F)cc3)n2)C1)c1ccccc1 (centres unmarked) [GSK1379712],Kd,[1],> 10 µM
Cc1ccc(-c2nc(Nc3ccncc3)c3ccccc3n2)s1 [GSK189015],Kd,[2],> 10 µM
Nc1cccc(-c2ccc3c(N)n[nH]c3c2)n1 [GSK2192730],Kd,[3],> 10 µM
O=C(Nc1n[nH]c2nc(-c3ccco3)c(Br)cc12)C1CCN(Cc2ccccc2)C1.O=C(O)[C@H](O)[C@@H](O)C(=O)O (centres unmarked) [SB-742034],Kd,[3],1.1 µM
same,Kd,[4],1.1 µM
Cc1cnc(N)c(/C=C/c2cncc(C(=O)NCCc3ccc(Cl)cc3Cl)c2)c1.Cl [GSK190937],Kd,[5],1.1 µM
Cc1nccc(-c2c(-c3ccc(F)cc3)ncn2CCCN2CCOCC2)n1.Cl [SB-282975],Kd,[6],> 10 µM
Cc1c(Cn2c3ccccc3n3c(=O)cc(N4CCOCC4)nc23)cccc1C(F)(F)F [GSK2306394],Kd,[6],> 10 µM
Cn1cncc1C(=O)NC1CCN(c2ccnc(Nc3ccc(F)cc3)n2)C1 (centres unmarked) [GSK1379717],Kd,[7],> 10 µM
Cc1ccc(NC(=O)Nc2ccc(Cl)c(C(F)(F)F)c2)cc1-c1ccc(C(=O)Nc2ccncc2)cc1 [GSK1398470],Kd,[8],0.38 µM
O=C1NC(=O)C(c2ccc(Cl)cc2)=C1Nc1cccc(Cl)c1 [SB-317651],Kd,[9],4.4 µM
CC(=O)c1c(C)c2cnc(Nc3ccc(N4CCNCC4)cn3)nc2n(C2CCCC2)c1=O,Kd,[10],> 10 µM
O=C(Nc1n[nH]c2nc(-c3cccs3)c(Br)cc12)C1CCCC1 [SB-743341],Kd,[11],0.33 µM
CS(=O)(=O)CCNCc1nc(-c2ccc3ncnc(Nc4ccc5c(cnn5Cc5ccccc5)c4)c3c2)cs1.Cl.Cl [GW569716],Kd,[7],> 10 µM
COc1ccc(Nc2nccc(N3CCC(NC(=O)C(C)c4ccc(Cl)cc4)CC3)n2)cc1 (centres unmarked) [GSK1379812],Kd,[4],> 10 µM
Cc1cccc2c(-c3ccncn3)c(-c3ccc(F)cc3)nn12 [GW515532],Kd,[10],> 10 µM
CCCCc1nn2ncccc2c1-c1ccnc(NC2CC2)n1 [GW684374],Kd,[10],> 10 µM
